Screening results as filed in PubChem BioAssay.
Shown is part of a subset that was picked to be rich in hits.
Tgondii IFNg – inhibitors of Toxoplasma gondii growth with IFN-gamma; Toxoplasma gondii growth in IFN-gamma-treated host cells; hits give low values; activity change, negative = inhibition, % (concentration not given with the values); 69,000 compounds, 3.8% hits; in the data active means activity change below about -70%, passing the limit was not always enough;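 further: host cells are HeLa cells infected with Toxoplasma gondii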
Large screens that a line does not name were inactive; ! = repeats disagree.

Nc1ncc(C(F)(F)F)cc1C(F)(F)F	none
Cc1cc(Cc2cccc(F)c2)cc(C2CCN(S(=O)(=O)c3ccccc3)C2)n1 (configuration not stated)	none
CCSc1ncc(CN(C)Cc2n[nH]c3c2CCCC3)cn1	none
COc1ccc(-c2nc3c(s2)CN(C(=O)Nc2ccc(C)c(C)c2)CC3)cc1OC	Tgondii IFNg -83
O=C(NC(=S)Nc1cccnc1)c1ccccc1	none
Nc1nnc(Sc2nc3c(Cl)cc(Cl)cc3s2)s1	Tgondii IFNg -85.4
CNC(=O)Cn1cc(-c2ccc(CO)cc2)cn1	none
Cc1c(-c2ccccc2)sc(N)c1C#N	none
c1cc(-c2cnn3cc(-c4ccc(N5CCNCC5)cc4)cnc23)c2cccnc2c1	Tgondii IFNg -84
CCOc1ccc2oc(=O)cc(CN3CCN(Cc4nc(-c5ccc(OC)cc5)oc4C)CC3)c2c1	none
CC(=O)N1CCC2(CC1)NCCn1c(-c3ccnn3C)cnc12	none
O=C(CCc1ccc(=O)[nH]n1)N1C[C@@H]2C3CCC(CC3)[C@@H]2C1	none
COCC#Cc1ccc2c(c1)O[C@@H](CN(C)C(=O)C1CCOCC1)[C@H](C)CN([C@@H](C)CO)S2(=O)=O	none
CC(=O)N1CCC[C@H]1C(=O)N[C@@H](Cc1cnc[nH]1)C(=O)N[C@@H](CO)C(=O)N[C@@H](CS)C(=O)N[C@@H](CC(N)=O)C(N)=O	none
C#C[C@]1(O)CCC2C3CCC4=CC(=O)CC[C@@H]4C3CC[C@@]21CC (some centres not stated)	none
COc1ccc(F)cc1-c1ccc(C(C)N2CCOCC2)cc1 (configuration not stated)	none
O=C(c1ccc(F)cc1)N1c2ccccc2Sc2ccc(C(F)(F)F)cc21	Tgondii IFNg -76
COc1cccc2ccc(-c3ccccc3CO)nc12	none
Cc1ccc(NC(=O)c2cc(-c3cnc(-c4ccccc4)nc3)cn2CC2CC2)cn1	none
COCCNC(=O)[C@H]1CC[C@H]2[C@@H](CCN2c2ncc(F)cn2)O1	none
O=C(Nc1cccc(F)c1)N1CC(C(=O)N2CCOCC2)C2(CCOCC2)C1 (configuration not stated)	none
CC(C(=O)N1CCN(S(=O)(=O)c2nn(C)cc2-c2cccnc2)CC1)c1ccccc1 (configuration not stated)	none
CCCCC1C=CCN1C(=O)c1cccc(C#CC(C)(C)O)c1 (configuration not stated)	none
CC(C)Cc1cc(C(=O)N2CC[C@@H](c3ccc(F)cc3)[C@H](O)C2)nc(N)n1	none
COc1ncc(-c2ccc3nccc(-c4ccnnc4)c3c2)cc1NS(=O)(=O)c1ccc(F)cc1F	Tgondii IFNg -78
CO[C@@H]1CCN(Cc2cccc(C)n2)[C@H]2CN(Cc3ccncc3)C[C@@H]12	none
CCn1c(C2CCCN(Cc3ccc(-c4ccn[nH]4)s3)C2)nn(C)c1=O (configuration not stated)	none
CCOc1ccc(Nc2nc3ccccc3c(=O)s2)cc1	none
NC(=O)c1csc(-c2ccc(F)cc2F)n1	Tgondii IFNg -107
O=C(O)CCNC(=O)c1ccccc1	none
Cc1ccc(-c2nnc(-c3nc(NCc4cccc(C)c4)c4ccccc4n3)o2)cc1	none
CC(C)C(=O)c1cc2c(s1)CCN2S(C)(=O)=O	Tgondii IFNg -85
CCOC(=O)c1c(NC(=O)c2cccs2)nc(SC)n1Cc1cccs1	none
CCc1nc2cc(NC(=O)COc3ccc4nsnc4c3)ccc2n1C	none
Cc1ccc(CC(=O)Nc2ccc(-c3nc(Cn4cccn4)c(C)o3)cc2)cc1	none
CCO[C@@H]1CCN(S(=O)(=O)N(C)C)[C@@H]2CCO[C@H]21	Tgondii IFNg -82
Cc1oc(-c2ccc(NC(=O)c3ccc4c(c3)OCO4)cc2)nc1Cn1cccn1	Tgondii IFNg -91
O=C(CN1CCN(S(=O)(=O)N2CCCC2)CC1)NCC1COc2ccccc2O1 (configuration not stated)	none
CC(C)(C)c1ccc(-c2noc(CCOc3ccc(F)cc3)n2)cc1	none
CN1C(=O)c2cc(NC(=O)c3ccc(C(F)(F)F)cc3)ccc2OC[C@H]2O[C@H](CC(=O)NCc3ccc4c(c3)OCO4)CC[C@H]21	none
CC(C)(CN1CCOCC1)CN1CCN(Cc2cccc(F)c2)CC1	none
COCC1CN(C(=O)C2CC2)Cc2cnn(C)c21 (configuration not stated)	none
Cc1cccn2cc(C(=O)NCCN=C3NS(=O)(=O)c4ccccc43)nc12	none
COc1ccc(S(=O)(=O)N2CCC3(CC2)Nc2cc(C)ccc2-n2cccc23)cc1Cl	none
CCN1c2cc(C)ccc2-n2cccc2C12CCN(C(=O)Nc1cccc(Cl)c1C)CC2	none
Cc1ccc(C)c(NC(=O)Cn2c(=O)cc(C(=O)N3CCCCC3)c3ccccc32)c1	none
C[C@H]1O[C@@H](O[C@H]2[C@@H](O)C[C@H](O[C@H]3[C@@H](O)C[C@H](O[C@H]4CC[C@]5(C)C6CC[C@]7(C)[C@@H](C8=CC(=O)OC8)CC[C@]7(O)C6CC[C@@H]5C4)O[C@@H]3C)O[C@@H]2C)C[C@H](O)[C@@H]1O (some centres not stated)	Tgondii IFNg -80!
CCc1ccccc1NC(=O)N1CCc2nc(-c3cccc(OC)c3)sc2C1	none
O=C(Cn1ncc2c(N3CCN(c4ccccn4)CC3)ncnc21)Nc1ccc(Br)cc1	none
